In all, about 5,500 compounds went through this assay and about 2,000 (36%) were called active. Another 18% or so got no clear call; they are omitted. Cut-off read from the data, not from the text of the source: active = normalized growth mostly below about 0.91 (no sharp cut-off); inconclusive = no clear call, values can overlap the other calls; inactive = mostly above about 0.92. This is one part of the list.
Test: chemical genetic growth profiling, strain panel (AID 1159580);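 note: tested at 20 µM; growth read once vehicle control cultures reached saturation at 30 °C; 1 = growth at the plate median or of vehicle wells; lower values mean less growth of the strain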
Conditions: S. cerevisiae deletion strains, growth OD

Measured: normalized growth

CSC1=NNC(c2nn(C)cc2Cl)S1 (stereo unspecified)
active: locus YAR019C, strain CDC15, active compounds read low 0.366 | locus YBL105C, strain PKC1, active compounds read low 0.509 | locus YBR135W, strain CKS1, active compounds read low 0.582 | locus YBR136W, strain MEC1, active compounds read low 0.565 | locus YBR160W, strain CDC28, active compounds read low 0.644 | locus YDL017W, strain CDC7, active compounds read low 0.586 | locus YDL028C, strain MPS1, active compounds read low 0.551 | locus YDL101C, strain DUN1, active compounds read low 0.206 | locus YDL108W, strain KIN28, active compounds read low 0.653 | locus YDL132W, strain cdc53, active compounds read low 0.472 | locus YDL214C, strain PRR2, active compounds read low 0.145 | locus YDR052C, strain DBF4, active compounds read low 0.874 | locus YDR054C, strain cdc34, active compounds read low 0.318 | locus YDR226W, strain ADK1, active compounds read low 0.511 | locus YDR477W, strain SNF1, active compounds read low 0.134 | locus YER123W, strain YCK3, active compounds read low 0.126 | locus YER133W, strain GLC7, active compounds read low 0.138 | locus YFL009W, strain cdc4, active compounds read low 0.282 | locus YFL029C, strain CAK1, active compounds read low 0.374 | locus YFR003C, strain YPI1, active compounds read low 0.594 | locus YFR019W, strain FAB1, active compounds read low 0.148 | locus YFR028C, strain CDC14, active compounds read low 0.444 | locus YGR040W, strain KSS1, active compounds read low 0.13 | locus YGR052W, strain FMP48, active compounds read low 0.131 | locus YGR092W, strain DBF2, active compounds read low 0.117 | locus YHR030C, strain SLT2, active compounds read low 0.178 | locus YHR079C, strain IRE1, active compounds read low 0.214 | locus YHR082C, strain KSP1, active compounds read low 0.236 | locus YHR205W, strain SCH9, active compounds read low 0.0971 | locus YIL147C, strain SLN1, active compounds read low 0.502 | locus YJL095W, strain BCK1, active compounds read low 0.134 | locus YJL128C, strain PBS2, active compounds read low 0.31 | locus YJL157C, strain FAR1, active compounds read low 0.159 | locus YJR016C, strain ILV3, active compounds read low 0.337 | locus YJR066W, strain TOR1 (second series), active compounds read low 0.171 | locus YJR066W, strain TOR1, active compounds read low 0.17 | locus YKL048C, strain ELM1, active compounds read low 0.158 | locus YKL067W, strain YNK1, active compounds read low 0.176 | locus YKL101W, strain HSL1, active compounds read low 0.142 | locus YKL193C, strain SDS22, active compounds read low 0.425 | locus YKL203C, strain TOR2, active compounds read low 0.136 | locus YLR113W, strain HOG1, active compounds read low 0.157 | locus YLR133W, strain CKI1, active compounds read low 0.137 | locus YLR403W, strain SFP1, active compounds read low 0.0487 | locus YML070W, strain DAK1, active compounds read low 0.147 | locus YMR001C, strain CDC5, active compounds read low 0.479 | locus YMR205C, strain PFK2 (second series), active compounds read low 0.143 | locus YMR277W, strain FCP1, active compounds read low 0.292 | locus YNL006W, strain LST8, active compounds read low 0.372 | locus YNL020C, strain ARK1, active compounds read low 0.126 | locus YNL161W, strain CBK1, active compounds read low 0.393 | locus YNL183C, strain NPR1, active compounds read low 0.112 | locus YNL207W, strain RIO2, active compounds read low 0.448 | locus YNL222W, strain SSU72, active compounds read low 0.455 | locus YNL307C, strain MCK1 (second series), active compounds read low 0.122 | locus YOL078W, strain AVO1, active compounds read low 0.415 | locus YOL136C, strain PFK27, active compounds read low 0.116 | locus YOR061W, strain CKA2, active compounds read low 0.118 | locus YOR119C, strain RIO1, active compounds read low 0.156 | locus YOR231W, strain MKK1, active compounds read low 0.222 | locus YOR329C, strain SCD5, active compounds read low 0.487 | locus YPL031C, strain PHO85, active compounds read low 0.128 | locus YPL153C, strain RAD53, active compounds read low 0.121 | locus YPL204W, strain HRR25, active compounds read low 0.16 | locus YPL209C, strain IPL1, active compounds read low 0.595 | locus YPL256C, strain CLN2, active compounds read low 0.177 | locus YPR025C, strain CCL1, active compounds read low 0.511 | locus YPR106W, strain ISR1, active compounds read low 0.395 | locus YPR111W, strain DBF20, active compounds read low 0.525 | strain NNK1, active compounds read low 0.199 | strain TSCII, active compounds read low 0.337

From PubChem BioAssay AID1159580 (chemical genetic matrix, 2015)
